# In the library only some 7.4% were active in any assay of this set; here they are far more common.
# HEK293 viab: cell viability loss counter-screen; HEK-293-SNCA-luc viability, GF-AFC fluorescence, 24 h; Potency, µM (doses to about 57.1 µM), for inactives: at the top dose activity change, negative = cytotoxicity, hits mostly cytotoxic; hit rate 0.12% among 150,000; AID 1671193;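 further: 0% = DMSO-treated cells and -100% = medium-only wells without cells; nearly all actives have a fitted effect of over 30% in size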
#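 Cytotoxicity counterscreen: after 24 h compound treatment of genome-edited SNCA-luciferase HEK-293 cells, live-cell protease substrate GF-AFC read by fluorescence after 30 min; activity scaled between DMSO (0%) and medium-only (-100%), curves Hill-fitted.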
# SNCA expr inh: SNCA gene expression inhibition | HEK-293 SNCA-luciferase knock-in, luminescence, 24 h | Potency, µM (doses to about 57.2 µM), for the others: top-dose activity change, negative = inhibition, usual class: inhibitors | hit rate 0.17% among 140,000 | AID 1671194;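 further: plate controls were DMSO cells for no effect and cell-free wells for full effect; nearly all actives have a fitted effect of over 45% in size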
# HEK293 tox: HEK 293 cell cytotoxicity; HEK 293 viability, ATP luminescence (CellTiter-Glo), 48-72 h; Potency, µM (titrated, usually from 115 µM), without a hit: at the top dose activity change, negative = cytotoxicity, actives largely listed as inhibitors; hit rate 6.6% among 94,000; AID 1345083; further: nearly all actives have a fitted effect of over 60% in size
#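 Cells seeded first (HEK 293, 250 cells/well), then compound added by pintool. Incubation ran 48 or 72 hr at 37 degree Celsius. CellTiter-Glo was added and luminescence imaged after 10 min at room temperature.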
# Luciferase inh: blocks purified firefly luciferase enzyme activity; purified P. pyralis luciferase, luminescence, biochemical; Potency, µM (highest dose often 115 µM), most hits filed as inhibitors; AID 1347043; hit rate 2.5% among 76,000; P08659; further: nearly all actives have a fitted effect of over 65% in size
#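 Purified P. pyralis luciferase (10nM final) in 50mM Tris acetate pH 7.5, 10mM Mg acetate, 0.01% Tween-20, 0.05% BSA with 10uM D-luciferin and 10uM ATP. Compounds titrated qHTS. Luminescence imaged on CCD.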
# NPR1 antag: blocks ANP-stimulated signaling of human Npr1 receptor | P16066 | HEK293 hNpr1 GloSensor cGMP, ANP-stimulated luminescence | Potency, µM (doses to about 46.3 µM), for the others: top-dose activity change, negative = inhibition, hits mostly inhibitors | hit rate 1.6% among 76,000 | AID 1347048; calls by dose curve; further: nearly all actives have a fitted effect of over 60% in size
# Target sequence (P16066 whole entry, looked up): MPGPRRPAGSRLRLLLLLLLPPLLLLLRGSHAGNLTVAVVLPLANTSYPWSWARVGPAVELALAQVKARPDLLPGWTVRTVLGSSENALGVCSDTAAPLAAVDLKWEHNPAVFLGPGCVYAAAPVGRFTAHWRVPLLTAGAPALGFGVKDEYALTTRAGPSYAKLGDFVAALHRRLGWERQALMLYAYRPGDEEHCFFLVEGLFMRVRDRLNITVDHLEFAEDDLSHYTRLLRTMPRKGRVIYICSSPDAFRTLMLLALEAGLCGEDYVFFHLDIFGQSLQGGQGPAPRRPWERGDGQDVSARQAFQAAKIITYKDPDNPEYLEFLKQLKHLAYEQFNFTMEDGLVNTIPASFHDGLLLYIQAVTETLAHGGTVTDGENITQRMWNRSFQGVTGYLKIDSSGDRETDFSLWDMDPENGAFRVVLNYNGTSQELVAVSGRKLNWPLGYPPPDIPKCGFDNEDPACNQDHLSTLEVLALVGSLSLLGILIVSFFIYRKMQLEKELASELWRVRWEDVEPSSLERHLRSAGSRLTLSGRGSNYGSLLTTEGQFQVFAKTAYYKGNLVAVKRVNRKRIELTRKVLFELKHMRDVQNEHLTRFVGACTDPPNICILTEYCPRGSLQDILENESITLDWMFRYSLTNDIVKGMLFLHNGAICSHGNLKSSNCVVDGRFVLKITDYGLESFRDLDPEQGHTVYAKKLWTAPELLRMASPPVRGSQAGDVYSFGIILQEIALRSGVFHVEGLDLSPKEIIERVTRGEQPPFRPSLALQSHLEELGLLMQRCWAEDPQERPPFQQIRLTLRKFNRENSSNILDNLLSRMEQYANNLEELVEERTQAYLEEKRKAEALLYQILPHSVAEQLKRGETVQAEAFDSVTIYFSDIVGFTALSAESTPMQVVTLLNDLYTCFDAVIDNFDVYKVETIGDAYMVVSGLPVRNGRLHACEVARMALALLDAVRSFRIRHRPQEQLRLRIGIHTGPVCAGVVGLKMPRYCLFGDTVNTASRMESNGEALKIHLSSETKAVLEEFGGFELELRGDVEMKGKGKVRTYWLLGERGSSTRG
#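 Compound pre-incubated 30 min at room temperature on GloSensor-loaded HEK293 cells stably carrying hNpr1 and the pGS-40F cGMP biosensor. Stimulation uses hNppA at 0.1 nM final; luminescence is taken at baseline and 20 min post-agonist.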
# 3T3 cytotox: NIH 3T3 cell cytotoxicity | Potency, µM (highest dose often 96.7 µM), without a hit: at the highest dose activity change, negative = cytotoxicity, usual class: inhibitors | NIH 3T3 viability, CellTiter-Glo ATP luminescence, 48-72 h | hit rate 4.3% among 94,000 | AID 1345082; further: nearly all actives have a fitted effect of over 55% in size
#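 NIH 3T3 cells at 400 cells/well received 23 nL of compound by pintool and were incubated 48 or 72 h at 37 °C. Viability was read as ATP-coupled CellTiter-Glo luminescence.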
# Active calls of the source: *; i = inactive; u = inconclusive; x = not tested or not shown; ! = not confirmed by another sample; [ ] = remark or other dose. Unless noted, the call rests on the fitted dose curve; in most records, active means well fitted curve in the direction sought with a large enough effect; inconclusive means small, poorly fitted or top-dose-only effect, or another doubt; inactive means no such curve, though single readings can be large; an effect the other way counts as inactive or inconclusive. Unless noted, on the % scale 0 is the no-effect control and ±100 the full control effect; potency means the concentration at half of the fitted maximal effect.
SMILES,HEK293 viab,SNCA expr inh,HEK293 tox,Luciferase inh,NPR1 antag,3T3 cytotox
O=C(NC1CCCCCC1)c1nc2sccn2c1-c1cccnc1,-16%,-7%,u,x,x,u
CC(C)(C)c1ccc(C(=O)Nc2nc3c(s2)C[C@@H]2[C@](C)(CO)[C@H](O)CC[C@@]2(C)[C@@H]3CC(=O)N2CCOCC2)cc1,-5%,0%,u,i,-3%,35µM*
CCC(CC)c1cc([C@H]2CN3CC[C@H]2C[C@@H]3CNC(=O)c2cc(OC)c(OC)c(OC)c2)nc(-c2ccncc2)n1,u,u,28µM*,i,u,20µM*
O=C(c1cccs1)N1CCC(n2cc(-c3nc(-c4ccccc4)no3)nn2)CC1,-16%,27%,35µM*,i,u,u
COC1CCN(C(=O)Cc2c[nH]c3ncc(-c4cnn(C)c4)cc23)CC1,-9%[87.6 µM],1%[87.6 µM],u,i,6%[70.6 µM],45µM*
Cc1nc(CC2CCN(C(=O)Nc3ccc4c(c3)OCCO4)CC2)n[nH]1,5%,u,-7%,45µM*,-29%,i
CC1CCC2(CC1)NC(=O)N(CC(=O)Nc1cccc(C(F)(F)F)c1)C2=O (stereo unspecified),-22%,-26%,25µM*,i,-10%,u
CC(=O)N1CCN(C(=O)c2nc3sccn3c2-c2cccc(C#N)c2)CC1,2%,1%,-1%,x,x,i
CNC(=O)[C@H]1C[C@]2(CCCCN(CCO)C2=O)N(C(=O)c2cccc(OC)c2)[C@H]1c1ccco1,x,x,-33%,x,x,u
Cc1cc(CN2CCOc3c(O)cc(-c4ccccc4C)cc3C2)on1,-7%,-13%,u,i,-2%,u
COc1cc(NC(=O)CCN2CCCCCC2=O)ccc1NC(=O)C(C)(C)C,10%,3%,0%,i,10%,-26%
Cc1ccccc1-c1cc(-c2ccc(=O)[nH]c2)c2cncn2c1,10%[87.6 µM],6%[87.6 µM],71µM*,i,-12%[70.6 µM],25µM*
COc1ccc(C(=O)N[C@@H]2C=C[C@@H](c3c(C)nn(-c4ccc(C(F)(F)F)cc4)c3C)C2)cc1,-5%,-9%,u,i,1%,u
CCc1cc2c(cc1CC)CC(NCC(O)c1ccc(O)c3[nH]c(=O)ccc13)C2 (stereo unspecified),9%,x,x,x,x,x
Cc1cccc(CN2CCc3c(n(Cc4cccnc4)n(-c4ccccc4)c3=O)C2)n1,-3%[87.6 µM],-4%[87.6 µM],-2%[172 µM],i,-5%[70.6 µM],100µM*
O=C(NCCc1ccccc1)C1CCCN(Cc2cccc(-c3ccc(F)cc3F)c2)C1 (stereo unspecified),-5%,-19%,40µM*,x,x,u
O=C(NC[C@H]1COCc2nc3cc(F)ccc3n21)C1CC1,3%[87.6 µM],23%[87.6 µM],-7%[230 µM],i,4%[70.6 µM],79µM*
CC(=O)c1cccc(NC(=O)O[C@@H]2CO[C@H]3[C@@H]2OC[C@@H]3Nc2nccc(-c3cccc(F)c3)n2)c1,-21%,-4%,35µM*,u,u,u
O=S(=O)(c1cc(F)cc(F)c1)N1CCCC(Cn2c(C3CC3)nc3cccnc32)C1 (stereo unspecified),-4%,16%,u,i,6%,40µM*
O=C(C1CCCN1C(=O)C1CCCC1)N1CCC(c2nc3ccncc3[nH]2)C1 (stereo unspecified),2%,11%,2%,x,x,-19%
Cc1nn(-c2ccc(C(C)(C)C)cc2)c(C)c1[C@@H]1C=C[C@@H](NCc2ccco2)C1,-28%[87.6 µM],26%[87.6 µM],11µM*,50µM*,-30%[70.6 µM],u
Cc1cc2c(c(=O)o1)C=C1CC[C@H]([C@H](C)Cn3cnc(=N)c4[nH]cnc43)C[C@@H]1O2,-21%,x,x,x,x,x
COc1ccccc1Cn1c(=O)c(C(=O)N2CCN(C(=O)C3CC3)CC2)nc2cccnc21,1%,-11%,i,x,x,-2%
O=c1[nH]c(C2CCN([S+](=O)([O-])c3cccs3)CC2)nn1-c1ccccn1,3%,1%,-7%,x,x,-8%
COc1cccc(NC(=O)Cn2c(C)ccc(NC(=O)Nc3ccc(C)cc3)c2=O)c1,-1%,106%,79µM*,1µM*,u,u
SMILES,HEK293 viab,SNCA expr inh,HEK293 tox,Luciferase inh,NPR1 antag,3T3 cytotox
COCCCNC(=O)C1CCCN1Cc1cccc(-c2ccc(C)c(Cl)c2)c1 (stereo unspecified),x,x,u,x,x,40µM*
CC(C)(Oc1nn(Cc2cccc(Cl)c2)c2ccccc12)C(=O)NCC1CCOCC1,-21%,-25%,u,i,u,u
Oc1ccccc1CN1CC(CNc2cccnc2)C2(C1)CN(c1ccccc1)C2 (stereo unspecified),-15%[87.6 µM],-24%[87.6 µM],63µM*,i,-23%[70.6 µM],u
COc1ncccc1-c1cc2c(ccn2Cc2ccncc2)c(N2CCOCC2)n1,-6%[87.6 µM],5%[87.6 µM],-30%[172 µM],i,-9%[70.6 µM],u
O=[S+]([O-])(Nc1cc(-c2ccccn2)nn1-c1ccccc1)c1ccccc1,u,-22%,-33%,x,x,u
O=C(Cc1ccc(Cl)cc1)N1CCC2(CC1)CN(C1CCC1)CC2CO (stereo unspecified),-11%[12.5 µM],-6%,u,i,-27%,u
CC1(COCC2CC2)COc2ccc(C(=O)Nc3ccc4[nH]ccc4c3)cc2N1 (stereo unspecified),u,7.1µM*,u,16µM*,u,45µM*
COc1cccc(-c2ccc(NC(=O)C3CCCN(Cc4cc(C(C)C)n[nH]4)C3)cc2)c1 (stereo unspecified),-20%,-16%,22µM*,i,u,40µM*
Cc1nn2c(c1-c1ccccc1C(C)C)N(Cc1ccc(C(=O)O)s1)CCC2,-9%[87.6 µM],-24%[87.6 µM],u,i,-8%[70.6 µM],u
O=C(c1ccc(C(F)(F)F)cc1)N1CCC(C(=O)N2CCC(N3CCOC3=O)CC2)CC1,16%,9%,-7%,x,x,-23%
Fc1ccc(CN2C[C@@H](F)[C@@H](OCc3nc4ccccc4o3)C2)cc1,1%[87.6 µM],u,u,i,-8%[70.6 µM],u
Cn1ncc2c(C(=O)NCC3CC3)cc(-c3ccc(C(F)(F)F)cc3)nc21,x,x,32µM*,x,x,u
